The list is not random: actives were taken first. Their share in the collection is about 3.7%.
Rce1 inh: yeast Ras-converting enzyme inhibition. calls only. Q03530. 290,000 compounds, 0.27% hits. yeast membranes, quenched prenylated peptide cleavage fluorescence;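 active means fall in fluorescence gain of 50% or more versus controls, with final raw signal at or below 3038400; inconclusive means same 50% fall but final raw signal above 3038400; inactive means fall in fluorescence gain under 50%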;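 further: plate controls were neutral control wells for no effect and wells lacking membranes for full effect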
Target sequence (Q03530 whole entry, looked up): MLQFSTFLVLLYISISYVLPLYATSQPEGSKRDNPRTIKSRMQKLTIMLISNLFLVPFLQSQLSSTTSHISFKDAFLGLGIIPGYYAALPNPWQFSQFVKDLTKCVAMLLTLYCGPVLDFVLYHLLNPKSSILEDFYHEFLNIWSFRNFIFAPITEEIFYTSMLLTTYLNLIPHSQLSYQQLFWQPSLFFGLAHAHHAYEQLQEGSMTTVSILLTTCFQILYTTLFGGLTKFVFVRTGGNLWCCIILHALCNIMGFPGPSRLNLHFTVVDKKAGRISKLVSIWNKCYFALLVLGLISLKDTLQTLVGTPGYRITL
PfHsp90 yeast 2: reduces growth (ATP signal) of yeast expressing P. falciparum Hsp90; S. cerevisiae expressing PfHsp90, BacTiter-Glo ATP, 48 h; yeast lacking PDR1 and PDR3 efflux regulators; inhibition, % at 9.4 µM; 310,000 compounds, 0.32% hits; AID 504621;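 active means every replicate shows inhibition above about 80%, whatever the replicate mean, limit read from the data; inconclusive means mean inhibition reaches the set limit but some replicate falls short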;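 further: 0% = DMSO neutral controls and 100% = 20 µM radicicol positive controls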
tim23-1 inh: inhibits growth of tim23-1 mutant yeast | S. cerevisiae tim23-1 growth, BacTiter-Glo luminescence, 24 h | inhibition, % at 20 µM | 330,000 compounds, 1.3% hits | AID 463212;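 active means growth inhibition of the mutant yeast at or above 50%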;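 further: temperature-sensitive mutant grown at 25 °C; plate controls were DMSO-treated mutant yeast for no effect and medium wells lacking yeast for full effect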
TIM10 inh: TIM10 yeast growth inhibition | S. cerevisiae TIM10 strain growth, BacTiter-Glo luminescence, 24 h | inhibition, % at 10 µM | 330,000 compounds, 1.4% hits;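 active means inhibition of 40% or more at the single tested concentration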;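 further: wild-type TIM10 isogenic control strain grown at permissive 25 °C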
tim10-1 inh: tim10-1 yeast growth inhibition; S. cerevisiae tim10-1 ts strain growth, BacTiter-Glo, 24 h; inhibition, % at 20 µM; 330,000 compounds, 2.2% hits; AID 463190;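 active means inhibition of at least 40%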;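 further: mutant grown at 25 °C; 0% = DMSO wells with yeast and 100% = wells holding no yeast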
tim10-1 confirm: confirmation of tim10-1 mutant yeast growth inhibitors; shares compounds with tim10-1 inh; S. cerevisiae tim10-1 ts strain growth, BacTiter-Glo, 24 h; inhibition, % at 20 µM; 7,400 compounds, 56% hits; AID 463213;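 active means inhibition of yeast growth at or above a set limit in either of two repeat tests at 20 µM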;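 further: tim10-1 mutant grown at permissive 25 °C to find synthetic lethal compounds; 0% = DMSO yeast wells and 100% = medium wells without yeast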
Starred values were filed as active, the others as inactive; i = inactive; ? = inconclusive; / = no result shown.

SMILES	Rce1 inh	PfHsp90 yeast 2	tim23-1 inh	TIM10 inh	tim10-1 inh	tim10-1 confirm
COc1cc2ccccc2cc1C(=O)N(CCN(C)C)c1nc2c(C)cccc2s1	i	-5	28	32	56*	20
Cc1ccc(NC(=O)Cn2cnc([N+](=O)[O-])c2)cc1C	/	-2	-4	-1	-6	/
CN1/C(=C\C(=O)Nc2ccc(Br)cc2)C(C)(C)c2ccccc21	i	9	49	39	46*	54*
CN(CC12CC3CC(CC(C3)C1)C2)C(=O)c1ccco1	i	-32	42	17	15	/
CC(=O)Nc1cccc(Oc2ncnc3scc(-c4ccc(C)cc4)c23)c1	/	-24	9	20	42*	29*
CCOC(=O)c1ccc(NC(=O)c2nc[nH]c2C(=O)N(C)Cc2ccccc2)cc1	i	16	33	10	42*	28
Cc1ccc(S(=O)(=O)N2CCSCCSCCSCCSCC2)cc1	/	-16	/	/	/	/
O=C(O)CC1=C(c2ccc(F)cc2)CCC1=O	i	-13	6	7	2	/
CCOC(=O)CC1=NN(c2ccccc2)C(=O)C1	i	15	5	19	12	/
c1ccc(C(c2ccccc2)c2ccn[nH]2)cc1	i	-7	24	2	44*	13
C=CCn1c(C)nc2c(sc3nc4c(cc32)COC(C)(C)C4)c1=O	i	9	14	7	-3	/
O=C(CSc1nc(-c2ccccc2)cs1)N1CCN(C(=O)c2ccco2)CC1	i	-29	19	15	44*	26
CC(C)(C)n1nnnc1C(c1cccnc1)N(Cc1ccccc1)Cc1cccs1 (configuration not stated)	i	-5	27	34	56*	33*
O=C(CNC(=O)c1ccccc1F)OC(C(=O)Nc1cc(C(F)(F)F)ccc1Cl)c1ccccc1 (configuration not stated)	i	-11	13	9	43*	23
CCOC(=O)c1nn(-c2ccccc2)c(=O)c2c(N)scc12	/	2	16	25	51*	26
C=CCn1c(-c2cc3cccc(OC)c3o2)n[nH]c1=S	i	10	42	16	44*	19
COc1ccc(S(=O)(=O)NCCSc2ccc(C)cc2)cc1OC	i	5	7	-5	32	/
C[C@@H]1CC=C[C@H]2[C@H]1C(=O)N(Cc1ccccc1)[C@H]2c1ccc(-c2ccoc2)cc1F	i	13	50	30	41*	36*
COc1ccc(C(=O)n2nnc3ccccc32)cc1OC	/	-24	/	/	/	/
O=C(O)c1cc2ccc3cccc4ccc(c1)c2c34	i	-9	33	34	43*	23
O=C(Nc1ccc(Cl)cn1)C1C(c2ccccc2)C1(Cl)Cl (configuration not stated)	/	-1	47	9	46*	34*
COc1ccc(C2C(=O)N(CCc3ccccc3)CC(=O)N2C2CCCC2)cc1 (configuration not stated)	i	8	33	16	44*	29*
[O-]/C(=C(\C(=S)Nc1cccc2ccccc12)[n+]1ccccc1)c1ccc2c(c1)OCCO2	i	/	15	7	18	/
CCN1C(=O)[C@H]2[C@@H](c3ccc(Cl)cc3)N3C(=O)CN(CCOC)C(=O)[C@@]3(C)[C@H]2C1=O	i	0	6	-9	13	/
CCC(=O)N1CCN(c2cc(N3CCN(C)CC3)c(F)cc2[N+](=O)[O-])CC1	i	24	4	-1	-6	/
SMILES	Rce1 inh	PfHsp90 yeast 2	tim23-1 inh	TIM10 inh	tim10-1 inh	tim10-1 confirm
COc1ccc(CN2CC[C@H]3C=CC[C@@H](C(=O)NCCc4ccccc4)[C@H]3C2=O)cc1OC	i	/	4	2	0	/
O=C(NCCCl)Nc1ncn[nH]1	/	-9	/	/	/	/
CC1CCCC(n2c(=S)[nH]c3ccccc3c2=O)C1C (configuration not stated)	i	/	28	39	42*	31
O=C1OC[C@H]2CCCN2C(=O)[C@@H](CC(=O)N(CCO)Cc2ccccc2)C/C=C\CC[C@H]1Cc1ccc(F)cc1	/	22	24	4	30	/
Cc1cc2c(cc1C)C(=O)C(=O)N2	/	-29	/	/	/	/
CSc1ccc(-c2nc3cnccn3c2Nc2ccc3c(c2)OCO3)cc1	i	/	34	27	46*	43*
CCCc1ccc(-c2cc(C(=O)N/N=C/c3ccc([N+](=O)[O-])o3)c3ccccc3n2)cc1	i	-9	46	31	44*	49*
Oc1ccccc1Oc1c(F)c(F)nc(N2CCCC2)c1F	i	2	37	39	38	/
Cn1cc(Br)c(-c2cccc(NC(=O)CCC(=O)O)c2)n1	i	3	21	17	9	/
Cn1c(-c2sccc2OCc2ccccc2)n[nH]c1=S	i	2	10	9	50*	16
COc1ccc(NC(=O)CCCc2ccccc2)cc1OC	i	-6	14	-6	4	/
O=C1CCCN1CCC12CC3CC(CC(C3)C1)C2	i	/	34	12	41*	5
COC(=O)C1(Cc2cc(-c3cccc(Br)c3)no2)CCN(C(=O)OC(C)(C)C)CC1	i	-70	32	31	41*	26
Cc1ccc(-c2csc3ncnc(Nc4ccc(N5CCOCC5)cc4)c23)cc1	i	-54	43	29	40*	36*
O=C(COC(=O)c1ccc(O)cc1O)NC12CC3CC(CC(C3)C1)C2	/	12	38	19	11	/
Cc1ccc(/C(N)=N/OC(=O)N2CCOCC2)cc1	i	10	29	30	58*	46*
C=CCNC(=S)NNc1nc2c(c(=O)[nH]1)C1(CCCC1)Cc1ccccc1-2	i	2	37	34	48*	38*
Cc1ccc(NC(=O)c2ccc([N+](=O)[O-])o2)c(C)c1	i	-9	49	40	40*	53*
O=S(=O)(c1ccc(-c2csc(-c3cccnc3)n2)cc1)N1CCOCC1	i	-10	24	16	42*	23
O=C(Cn1cc([N+](=O)[O-])cn1)N1CCN(Cc2ccc3c(c2)OCO3)CC1	/	-6	-5	7	11	/
CCc1ccccc1N(CC)C(=O)C1CCN(c2ncnc3c2nc2n3CCCCC2)CC1	i	-6	33	17	42*	10
CCN(CC)C(=O)c1ccc(COc2ccccc2Cl)cc1	i	-17	7	20	42*	30
O=C(C1CCN(c2ncnc3c2nc2n3CCCCC2)CC1)N1CCN(c2ccc(F)cc2)CC1	i	-5	-28	-63	44*	-97
Cn1c(=O)[nH]c(=O)c2c1nc(N1CCCCCC1)n2CCCSc1nnnn1-c1ccccc1	i	/	17	15	41*	24

Assay outcomes: PubChem BioAssay, several laboratories
